Each structure is given as a SMILES string. In all, about 330,000 compounds went through this assay and about 1,800 (0.55%) were called active. This is one part of a sample in which actives are shown more often than they occur. Unmarked numbers belong to inactive results. No stated cut-off is given here; in the data, active means growth inhibition above about 68%; inactive means the rest.

The nature of the experiment: growth inhibition of ugtP-null S. aureus, primary screen, RN4220 ugtP deletion, OD600 (AID 1259309).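 Further: plate controls were untreated wells for no effect and antibiotic for full effect.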 Particulars: 16 h, stronger effect = higher value.
In the case of `Cc1cccc(-n2c(C)cc(C=NNC(=O)c3ccco3)c2C)c1`, the growth inhibition was -2.71%.
`CCC1C/C(=C/c2cccs2)C(=O)/C(=C/c2cccs2)C1` (stereo unspecified): the growth inhibition was 94.7% (active).
For the compound `OCc1nc(CO)n(Cc2ccccc2)n1`, the growth inhibition was 13.4%.
On to `COc1ccc(C(=O)NC(=S)Nc2ccccc2N2CCN(S(C)(=O)=O)CC2)cc1OC`, for which the growth inhibition was -0.518%.
Consider `COc1ccc(-c2cc(C3CCN(c4ncccc4[N+](=O)[O-])CC3)[nH]n2)cc1`, for which the growth inhibition was 100% (active).
For the compound `CC(Cc1ccccc1)=NNC(=O)CNC(=O)Cc1ccccc1`, the growth inhibition is 2.62%.
On to `CC(=O)c1cnc(-c2ccccc2)s1`, for which the growth inhibition is -8.03%.
Consider `CCOC(=O)N=C(NC(=O)Nc1ccc(C(=O)OCC)cc1)OC`, for which the growth inhibition was 0.614%.
In the case of `Cc1cc(C)cc(C(=O)NC2C(=O)N3C(C(=O)O)=C(CSc4nnc(C)s4)CSC23)c1` (stereo unspecified), the growth inhibition was 100% (active).
As to `COc1cccc(C=NNC(=O)c2cc(-c3cccn3C)n[nH]2)c1`, the growth inhibition is -20.1%.
On to `CCCCCN1CC(O)=C(c2ccccc2)C1=N`, for which the growth inhibition is 2.59%.
As to `CC(C)=CCc1ccc(O)c(=O)cc1C(C)C`, the growth inhibition was -4.82%.
Under `COc1cccc(C2CC=C(C(=O)O)C(c3ccc(F)cc3)N2S(=O)(=O)c2ccc(C)cc2)c1` (stereo unspecified) stands 24.5%.
For the compound `Cc1ccc(C(=O)NCCN2C3=NCC(Cc4ccc(O)cc4)N3CC2Cc2ccc(O)cc2)cc1Br` (stereo unspecified), the growth inhibition was -5.82%.
As for `Brc1ccccc1C1Nc2cccc3cccc(c23)N1`, the growth inhibition was -4.74%.
`Nc1scc[n+]1Cc1cccc2cccnc12`: the growth inhibition is 3.29%.
Consider `O=C(COC(=O)c1cc[n+]([O-])cc1)Nc1ccc(Cl)c(C(F)(F)F)c1`, for which the growth inhibition is -2.28%.
Consider `CCC(C)Sc1ccc(C2N[C@@](C)(C(=O)OC)C3C(=O)N(C)C(=O)C23)cc1` (stereo partly specified), for which the growth inhibition was 2.56%.
The same measure for `COc1cccc(C=NNC(=O)c2ccccc2NC(=O)c2ccco2)c1OC`: 17.5%; for `COc1ccc(C=NNC(=O)c2cccc3ccccc23)c(OC)c1OC`: 7.75%; for `O=C(Cc1ccccc1)NNC1CC(=O)N(c2ccc(Br)cc2)C1=O` (stereo unspecified): -0.3%.
Take `O=C(CNC(=O)c1ccco1)NN=Cc1ccc(O)cc1O`: the growth inhibition is 4.74%.
The same measure for `COc1ccc(OC)c(C(C)NC(=S)Nc2ccc(S(=O)(=O)Nc3ncccn3)cc2)c1` (stereo unspecified): 6.82%; for `Cc1nc2cc(NC(=O)CSc3nc4c(C)cccc4cc3C#N)ccc2s1`: 96.5% (active); for `O=C(C(=NO)n1cncn1)c1ccc(Cl)cc1Cl`: 18.1%.
In the case of `CCc1nnc(NN=Cc2c(Cl)cccc2Cl)n1N`, the growth inhibition was -4.51%.
